Data as given in PubChem BioAssay AID1159580 (chemical genetic matrix, 2015).
Several values for one entry are separate records, joined by “and”; a condition that tells them apart may be missing. Equal entries are not always repeated. About 2,000 (36%) of roughly 5,500 compounds were called active. Roughly 18% stayed inconclusive and do not appear here. Rule as the data show it: active = normalized growth mostly below about 0.91 (no sharp cut-off); inconclusive = no clear call, values can overlap the other calls; inactive = mostly above about 0.92. Some of the results follow.

Test: chemical genetic growth profiling, strain panel (AID 1159580);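 also: tested at 20 µM; growth read once vehicle control cultures reached saturation at 30 °C; 1 = growth at the plate median or of vehicle wells; lower values mean less growth of the strain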
Settings: S. cerevisiae deletion strains, growth OD

Measured: normalized growth

CS(=O)(=O)c1ccc([C@@H](O)[C@@H](CO)NC(=O)C(Cl)Cl)cc1
inactive: locus YAL013W, strain DEP1, hits give low values 0.978 | locus YAL021C, strain ccr4, hits give low values 1.05 | locus YAL026C, strain drs2, hits give low values 1.04 | locus YAL030W, strain snc1, hits give low values 1.01 | locus YBL061C, strain skt5, hits give low values 1.02 | locus YBR009C, strain hhf1, hits give low values 1.01 | locus YBR021W, strain FUR4, hits give low values 1.1 | locus YBR023C, strain chs3, hits give low values 1.04 | locus YBR171W, strain sec66, hits give low values 1.04 | locus YBR229C, strain ROT2, hits give low values 0.964 | locus YBR231C, strain swc5, hits give low values 1.02 | locus YBR279W, strain paf1, hits give low values 1.04 | locus YCL011C, strain gbp2, hits give low values 1.03 | locus YCL016C, strain dcc1, hits give low values 1.04 | locus YCL029C, strain bik1, hits give low values 0.981 | locus YCL069W, strain vba3, hits give low values 1.03 | locus YCR088W, strain abp1, hits give low values 1.03 | locus YDL005C, strain med2, hits give low values 1.02 | locus YDL035C, strain GPR1, hits give low values 0.988 | locus YDL040C, strain nat1, hits give low values 1.02 | locus YDL074C, strain BRE1, hits give low values 0.957 | locus YDL101C, strain DUN1, hits give low values 0.967 | locus YDL134C, strain PPH21, hits give low values 0.985 | locus YDL185W, strain tfp1, hits give low values 0.941 | locus YDL192W, strain arf1, hits give low values 0.981 | locus YDR001C, strain nth1, hits give low values 1.02 | locus YDR069C, strain doa4, hits give low values 1 | locus YDR101C, strain arx1, hits give low values 0.998 | locus YDR137W, strain rgp1, hits give low values 1.06 | locus YDR150W, strain NUM1, hits give low values 0.977 | locus YDR159W, strain sac3, hits give low values 0.942 | locus YDR162C, strain NBP2, hits give low values 0.954 | locus YDR195W, strain ref2 1.01 | locus YDR297W, strain sur2, hits give low values 1.02 | locus YDR318W, strain mcm21, hits give low values 0.998 | locus YDR334W, strain swr1, hits give low values 1.02 | locus YDR335W, strain msn5, hits give low values 1.04 | locus YDR388W, hits give low values 0.991 | locus YDR392W, strain spt3, hits give low values 0.947 | locus YDR502C, strain sam2, hits give low values 0.997 | locus YEL003W, strain gim4, hits give low values 1.01 | locus YEL037C, strain rad23, hits give low values 1.02 | locus YEL061C, strain CIN8 (second series), hits give low values 1.02 | locus YEL061C, strain CIN8, hits give low values 0.979 | locus YER015W, strain faa2, hits give low values 1.02 | locus YER016W, strain bim1, hits give low values 1.04 | locus YER110C, hits give low values 0.974 | locus YER111C, strain swi4, hits give low values 1.03 | locus YER155C, strain BEM2 (second series), hits give low values 1.03 | locus YER155C, strain BEM2, hits give low values 1 | locus YER167W, strain BCK2, hits give low values 0.985 | locus YFR010W, strain ubp6, hits give low values 1.02 | locus YGL078C, strain dbp3, hits give low values 1 | locus YGL086W, strain mad1, hits give low values 1 | locus YGL167C, strain pmr1, hits give low values 1.02 | locus YGL173C, strain kem1, hits give low values 1.02 | locus YGL227W, strain vid30, hits give low values 1.02 | locus YGL240W, strain doc1, hits give low values 0.996 | locus YGL248W, strain PDE1, hits give low values 0.968 | locus YGL253W, strain hxk2, hits give low values 1.05 | locus YGR078C, strain PAC10, hits give low values 0.993 | locus YGR135W, strain pre9, hits give low values 0.98 | locus YGR229C, strain SMI1, hits give low values 0.979 | locus YGR252W, strain gcn5, hits give low values 1.06 | locus YHR013C, strain ard1, hits give low values 1.05 | locus YHR027C, strain rpn1, hits give low values 1.02 | locus YHR030C, strain SLT2, hits give low values 0.983 and 0.994 | locus YHR079C, strain IRE1 (second series), hits give low values 0.998 | locus YHR079C, strain IRE1, hits give low values 0.982 | locus YHR094C, strain hxt1, hits give low values 0.991 | locus YHR129C, strain ARP1, hits give low values 0.989 | locus YHR142W, strain chs7, hits give low values 1.07 | locus YHR200W, strain rpn10, hits give low values 0.989 | locus YIL066C, strain RNR3, hits give low values 0.995 | locus YIL073C, strain SPO22, hits give low values 0.998 | locus YIL125W, strain kgd1, hits give low values 0.992 | locus YIR030C, strain dcg1, hits give low values 0.978 | locus YJL092W, strain hpr5, hits give low values 1.02 | locus YJL095W, strain BCK1 (second series), hits give low values 1.01 | locus YJL095W, strain BCK1, hits give low values 1 and 0.995 | locus YJL115W, strain asf1, hits give low values 1.04 | locus YJL129C, strain trk1, hits give low values 1.05 | locus YJL134W, strain LCB3, hits give low values 0.974 | locus YJL154C, strain vps35, hits give low values 1.03 | locus YJL164C, strain tpk1, hits give low values 1.01 | locus YJL166W, strain qcr8, hits give low values 1.02 | locus YJL168C, strain set2, hits give low values 0.985 | locus YJL187C, strain SWE1 (second series), hits give low values 0.975 | locus YJR043C, strain POL32, hits give low values 1.01 | locus YJR066W, strain TOR1, hits give low values 0.962 | locus YJR075W, strain HOC1, hits give low values 0.983
